# PubChem BioAssay (NCI)
# The panel holds about 83,000 compounds, 20% with a hit somewhere; the sample as a whole holds those more often.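 Assay: single dose, 48 h. Readout: percent growth (0 = no net growth; negative = cell death). Active: <10.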 Unmarked numbers belong to inactive results. Activity calls are given as the source filed them.
# System: SNB-75 CNS
# Test: NCI-60 one-dose screen, 48 h (100 = growth as untreated, 0 = no growth, -100 = all killed)
# Details: 10 µM unless noted
row,SMILES,growth
1,NCCCOc1cc2ccccc2cc1C(=O)Nc1ccc(Cl)cc1OC(=O)c1cc2ccccc2cc1OCCCN,-86.5% (active)
2,CCCCCCCCCCCCCCCCNC(=S)N/N=C/c1ccc(O)cc1O,113%
3,CC1(C)N=C(N)N=C(N)N1c1cccc(CCCCOc2ccccc2)c1,60.8%
4,CCCC(C)c1cc(Cc2cc(Cl)cc(Cl)c2O)c(O)c(Cc2cc(Cl)cc(Cl)c2O)c1 (stereo not given),12.2%
5,Oc1ccc(Br)cc1/C=N/NC(=S)NC12CC3CC(CC(C3)C1)C2,53.3%
6,Cc1ccc([C@@H]2C[C@H](O)Cc3ccccc3N2)s1,98.4%
7,Cc1c(Cc2ccccc2)c(=O)oc2c(C)c(OCC(=O)n3nc(C#N)cc3N)ccc12,81%
8,N#CCc1ncc(-c2ccc(C(F)(F)F)cc2)c(NC2CCCCCC2)n1,52.5% [100 µM]
9,CCC1(CC)C(OC)NC(Br)=C(C#N)C1(C#N)C(N)=O (stereo not given),99.3%
10,CC1(C)Oc2cc3oc(=O)ccc3cc2C[C@@H]1OCCOS(=O)(=O)c1ccc(C#N)cc1,93.4%
11,CC(C)CCCCCOC(=O)c1ccccc1SSc1ccccc1C(=O)OCCCCCC(C)C,87.2%
12,C=C(NC(=O)[C@H](C(C)C)N(C)c1cccc2[nH]ccc12)C(=O)OC,105%
13,O=C(NC1CCN(Cc2ccccc2)CC1)c1cc(-c2cccnc2)nc2ccc(Cl)cc12,95.6%
14,Cc1c(CN(C)C)cc(C(C)C)cc1C(C)C,96.7%
15,Nc1ccc(S(=O)(=O)c2ccc(NO)cc2)cc1,87.8%
